Assay results from the supplement of paper PMC6555819.

Experiments:
Assay in all cases: PBM binding z-score (relative to random genomic background probes); higher = stronger binding; sequences stand for … in GC…GCGATTGACAGCGTAGAATGAAGG
[1] = tested on: RARb homodimer (NR concentration 270 nM)
Procedure, shortened: (§1)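 Binding buffer was PBS pH 7.4 with 2% milk, 0.02% Triton X-100, 1 mM DTT, 0.2 mg/mL BSA and 0.4 mg/ml salmon testes DNA. In it, ligand-free nuclear receptor dimers were incubated 1 h on custom Agilent 4×180K protein-binding microarrays carrying double-stranded probes. Antibodies against each partner (one per run) detected binding, and z-scores were calculated against random background probes after regression normalization of scanned fluorescence.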

[2] = tested on: RARg:RXRa (NR concentration 270 nM, RXRa partner concentration 90 nM)
Procedure, shortened: as §1

[3] = tested on: RARg homodimer (NR concentration 270 nM)
Procedure, shortened: as §1

[4] = tested on: RXRa DBDmut IVT, anti-RXR (DBD mutation: RXRa K156A/R161A, NR concentration 90 nM)
Procedure, shortened: as §1

[5] = tested on: RXRa homodimer (NR concentration 180 nM)
Procedure, shortened: as §1

[6] = tested on: THRa:RXRa (NR concentration 90 nM, RXRa partner concentration 90 nM)
Procedure, shortened: as §1

[7] = tested on: THRa homodimer (NR concentration 90 nM)
Procedure, shortened: as §1

[8] = tested on: VDR homodimer (NR concentration 270 nM)
Procedure, shortened: as §1

Sequence | PBM binding z-score [1] | PBM binding z-score [2] | PBM binding z-score [3] | PBM binding z-score [4] | PBM binding z-score [5] | PBM binding z-score [6] | PBM binding z-score [7] | PBM binding z-score [8]
ACTTACGGGCCAACGAGGTTATAGCACGCGTATA | 1.08 | 0.977 | 0.949 | 0.889 | 1.01 | 1.76 | 0.399 | 1.31
ACTTTCGGGTCAACGAGGTTATAGCACGCGTATA | 3.85 | 5.69 | 5.44 | 3.12 | 6.2 | 4.62 | 3.51 | 4.05
CATACAGGGTCAGCTAGGCCAGCGTAGGGACGGC | 3.43 | 4.42 | 4.81 | 1.4 | 4.2 | 3.3 | 0.936 | 0.947
AGTCAAAGCTCATCTAGGTAACGTAAGATATGCT | -0.617 | 0.0208 | 0.207 | -0.43 | 0.198 | 0.467 | -0.333 | -0.256
TAGCCTAGGTCTTTGGGCCAGTATAGTACGCATC | -0.337 | -0.253 | -0.164 | -0.783 | -0.392 | -0.218 | -0.674 | -0.826
TCTTATAGATCAGCAGGTTAAGAAAGCTGGCCAA | -0.092 | 0.0544 | -0.0955 | 0.704 | 0.376 | 0.0186 | -0.656 | -0.144
CCTTACGGGTCACGAGGTTATAGCACGACGAGCG | 4.07 | 6.25 | 5.47 | 1.53 | 6.87 | 3.69 | 1.09 | 2.03
